# From the antibiotic and cytotoxicity screens of Wong et al. (2023)
# Screen size: about 39,000 compounds; about 3,300 (8.5%) were called active. Only a selection was taken, and actives are over-represented in it overall.
# Test system: HepG2
# Assay: cytotoxicity call (relative viability < 0.9)
# Settings: 10 µM
row,SMILES,cytotoxicity call
1,C[C@H]1CCCCO[C@@H](CN(C)C(=O)NC2CCCCC2)[C@@H](C)CN([C@@H](C)CO)C(=O)c2cc(NC(=O)CCC(F)(F)F)ccc2O1,inactive
2,Cc1ccc(S(=O)(=O)Nc2ccc3c(c2)C(=O)N([C@H](C)CO)C[C@@H](C)[C@@H](CN(C)C(=O)Nc2ccccc2)OCCCC[C@H](C)O3)cc1,inactive
3,CC(C)NC(=O)N(C)C[C@@H]1Oc2c(NC(=O)C3CCCCC3)cccc2C(=O)N([C@@H](C)CO)C[C@@H]1C,active
4,C[C@@H]1CN([C@@H](C)CO)C(=O)c2cc(NC(=O)C3CCCCC3)ccc2O[C@H]1CN(C)Cc1ccc(Cl)c(Cl)c1,inactive
5,CNC[C@@H]1Oc2ccc(NC(=O)Cn3cnnn3)cc2C(=O)N([C@H](C)CO)C[C@@H]1C,inactive
6,C[C@H]1CCCCO[C@@H](CN(C)C(=O)NC2CCCCC2)[C@@H](C)CN([C@@H](C)CO)C(=O)c2cc(NS(=O)(=O)c3cccs3)ccc2O1,inactive
7,C[C@H]1CN([C@@H](C)CO)C(=O)c2cccc(NS(=O)(=O)c3cn(C)cn3)c2O[C@H]1CN(C)S(C)(=O)=O,inactive
8,C[C@@H]1CN([C@@H](C)CO)C(=O)Cc2cc(NC(=O)c3ccncc3)ccc2O[C@H]1CN(C)S(=O)(=O)c1cccs1,inactive
9,COc1ccc(CN(C)C[C@H]2OCCCC[C@@H](C)Oc3ccc(NS(=O)(=O)c4ccc(Cl)cc4)cc3C(=O)N([C@H](C)CO)C[C@@H]2C)cc1,inactive
10,COCC(=O)N1C[C@H](C)[C@@H](OC)CN(C)C(=O)c2cc(NC(=O)c3ccc(OC)cc3)ccc2OC[C@H]1C,inactive
11,C[C@H]1CN([C@@H](C)CO)C(=O)Cc2cc(NC(=O)Nc3ccc(F)cc3)ccc2O[C@H]1CN(C)CC1CCCCC1,active
12,C=CC[C@H](CC(=O)N(CCO)Cc1ccccc1)C(=O)N[C@@H](COC(=O)[C@@H](CC=C)Cc1ccc(F)cc1)Cc1c[nH]c2ccccc12,active
13,Cc1ccc(S(=O)(=O)Nc2ccc3c(c2)C(=O)N([C@H](C)CO)C[C@@H](C)[C@H](CN(C)CC2CCCCC2)OCCCC[C@@H](C)O3)cc1,inactive
14,CC(C)C[C@H](NC(=O)[C@@H](COC(C)(C)C)NC(=O)[C@H](Cc1ccc(O)cc1)NC(=O)[C@H](CO)NC(=O)[C@H](Cc1c[nH]c2ccccc12)NC(=O)[C@H](Cc1cnc[nH]1)NC(=O)[C@@H]1CCC(=O)N1)C(=O)N[C@@H](CCCNC(=N)N)C(=O)N1CCC[C@H]1C(=O)NNC(N)=O,inactive
15,C[C@@H]1CN([C@H](C)CO)C(=O)Cc2cc(NC(=O)Nc3ccc4c(c3)OCO4)ccc2O[C@@H]1CN(C)Cc1ccc(C(=O)Nc2ccccc2N)cc1,active
16,COc1ccc(NC(=O)N(C)C[C@H]2Oc3c(NC(=O)C4CCOCC4)cccc3C(=O)N([C@@H](C)CO)C[C@H]2C)cc1,inactive
17,C[C@@H]1CN([C@@H](C)CO)C(=O)c2cccc(NC(=O)c3nc4ccccc4s3)c2O[C@@H]1CN(C)S(=O)(=O)c1cn(C)cn1,inactive
18,COc1ccc(-c2cnc3c(c2)C(=O)N([C@@H](C)CO)C[C@@H](C)[C@H](CN(C)S(=O)(=O)c2ccc(OC)cc2)O3)cc1,inactive
19,COc1ccc(CN(C)C[C@@H]2OCCCC[C@H](C)Oc3ccc(NC(=O)Nc4ccc(F)cc4)cc3C(=O)N([C@@H](C)CO)C[C@H]2C)cc1,inactive
20,C[C@H](CO)N1C[C@H](C)[C@@H](CN(C)Cc2ccc(Cl)c(Cl)c2)Oc2ccc(NC(=O)Nc3ccc(F)cc3)cc2C1=O,inactive
21,C=CCOC(=O)N(C)C[C@@H]1OCCCC[C@H](C)Oc2ccc(NC(=O)Nc3ccccc3)cc2C(=O)N([C@@H](C)CO)C[C@H]1C,inactive
22,COc1ccccc1S(=O)(=O)N(C)C[C@@H]1Oc2cc(C#CCC(C)C)ccc2S(=O)(=O)N([C@H](C)CO)C[C@H]1C,inactive
23,COc1ccc(S(=O)(=O)N(C)C[C@H]2Oc3c(cccc3N(C)C)C(=O)N([C@H](C)CO)C[C@@H]2C)cc1,inactive
24,C[C@@H]1CN([C@H](C)CO)C(=O)c2cccc(NC(=O)c3nc4ccccc4s3)c2O[C@@H]1CN(C)Cc1ccc(Oc2ccccc2)cc1,inactive

row,SMILES,cytotoxicity call
1,C[C@@H]1CN([C@@H](C)CO)C(=O)c2cccc(NC(=O)c3ccc(-c4nccs4)cc3)c2O[C@H]1CN(C)C(=O)Nc1ccccc1,inactive
2,C[C@@H]1CN([C@@H](C)CO)C(=O)c2cc(NC(=O)C3CC3)ccc2O[C@@H]1CN(C)Cc1ccc(C(=O)O)cc1,inactive
3,O=C(C[C@@H]1C[C@@H]2c3cc(NC(=O)C4CCOCC4)ccc3O[C@@H]2[C@H](CO)O1)NCc1cc(F)ccc1F,inactive
4,C[C@H](CO)N1C[C@H](C)[C@@H](CN(C)CC2CCCCC2)Oc2ccc(NC(=O)CCN3CCOCC3)cc2CC1=O,inactive
5,CCCNC(=O)N1C[C@@H](C)[C@@H](OC)CN(C)C(=O)c2cc(NS(=O)(=O)CC(F)(F)F)ccc2OC[C@H]1C,inactive
6,CN1C(=O)c2cc(NC(=O)c3cccs3)ccc2OC[C@@H]2O[C@H](CC(=O)NCC(F)(F)F)CC[C@@H]21,inactive
7,Cc1noc(C)c1S(=O)(=O)Nc1ccc2c(c1)C(=O)N([C@H](C)CO)C[C@@H](C)[C@@H](CN(C)S(=O)(=O)c1cn(C)cn1)OCCCC[C@@H](C)O2,inactive
8,C[C@H](CO)N1C[C@H](C)[C@@H](CN(C)Cc2ccc(C(F)(F)F)cc2)Oc2ccc(NC(=O)Nc3ccc(C(F)(F)F)cc3)cc2CC1=O,active
9,NCc1cc(-c2ccccc2Cl)on1,inactive
10,O=C(C[C@H]1C[C@H]2c3cc(NC(=O)c4ccc5c(c4)OCO5)ccc3O[C@H]2[C@@H](CO)O1)NCc1cccnc1,inactive
11,Cc1ccc(S(=O)(=O)Nc2ccc3c(c2)C(=O)N([C@@H](C)CO)C[C@H](C)[C@H](CN(C)C(=O)Nc2c(C)noc2C)OCCCC[C@@H](C)O3)cc1,inactive
12,C[C@H](CO)N1C[C@H](C)[C@@H](CN(C)Cc2ccc(Oc3ccccc3)cc2)Oc2c(NC(=O)Nc3cccc4ccccc34)cccc2C1=O,active
13,COc1ccc(S(=O)(=O)N(C)C[C@@H]2Oc3c(NC(=O)Nc4cccc5ccccc45)cccc3C(=O)N([C@@H](C)CO)C[C@H]2C)cc1OC,inactive
14,C[C@H]1CN([C@@H](C)CO)C(=O)c2cc(C#CCN(C)C)cnc2O[C@@H]1CN(C)Cc1ccc2c(c1)OCO2,inactive
15,CC(C)NC(=O)Nc1ccc2c(c1)CC(=O)N([C@@H](C)CO)C[C@@H](C)[C@@H](CN(C)Cc1ccc(Oc3ccccc3)cc1)O2,inactive
16,C[C@H](CO)N1C[C@H](C)[C@@H](CN(C)C(=O)Nc2ccc(F)cc2)Oc2ccc(NS(C)(=O)=O)cc2C1=O,inactive
17,COC(=O)CC1C2(C)CC34OC5(C)OC6(C7C(=C(O)C(C)C)C(=O)OC(c8ccoc8)C7(C)C(OC(C)=O)C(OC(C)=O)C6(O5)C13C)C(OC(C)=O)C4(O)C2OC(=O)C(C)C (stereo not given),inactive
18,CO[C@H](C(=O)[C@@H](O)[C@@H](C)O)[C@@H]1Cc2cc3cc(O[C@H]4C[C@@H](O[C@H]5C[C@@H](O)[C@H](O)[C@@H](C)O5)[C@@H](O)[C@@H](C)O4)c(C)c(O)c3c(O)c2C(=O)[C@H]1O[C@H]1C[C@@H](O[C@H]2C[C@@H](O[C@H]3C[C@](C)(O)[C@H](O)[C@@H](C)O3)[C@H](O)[C@@H](C)O2)[C@H](O)[C@@H](C)O1,active
19,Cc1noc(C)c1S(=O)(=O)Nc1ccc2c(c1)C(=O)N([C@@H](C)CO)C[C@@H](C)[C@@H](CN(C)CC1CCCCC1)OCCCC[C@@H](C)O2,inactive
20,C[C@H](CO)N1C[C@H](C)[C@@H](CN(C)Cc2ccc(C(=O)Nc3ccccc3N)cc2)Oc2ccc(NS(=O)(=O)c3ccc(Cl)cc3)cc2C1=O,inactive
21,C[C@H]1CN([C@@H](C)CO)C(=O)c2cc(NC(=O)CCCCCC(=O)Nc3ccccc3N)ccc2O[C@H]1CN(C)Cc1ccc(Oc2ccccc2)cc1,inactive
22,C[C@H](CO)N1C[C@H](C)[C@H](CN(C)S(=O)(=O)c2ccc(F)cc2)OCCCC[C@H](C)Oc2ccc(NC(=O)C3CCCCC3)cc2C1=O,inactive
23,C[C@H]1CCCCO[C@@H](CN(C)Cc2ccccc2)[C@@H](C)CN([C@@H](C)CO)C(=O)c2cc(NC(=O)Nc3ccc(F)cc3)ccc2O1,active
24,CCC(C)n1ncn(-c2ccc(N3CCN(c4ccc(OCC5COC(Cn6cncn6)(c6ccc(Cl)cc6Cl)O5)cc4)CC3)cc2)c1=O.Cl.Cl (stereo not given),active

row,SMILES,cytotoxicity call
1,COCC(=O)N1CC[C@]2(CC1)CN([C@H](CO)c1c2c2ccc(cc2n1C)OC)C(=O)Cc1ccccc1,active
2,C[C@H](CO)N1C[C@H](C)[C@H](CN(C)Cc2ccc(Oc3ccccc3)cc2)Oc2ccc(NC(=O)NC3CCCCC3)cc2CC1=O,inactive
3,O=C(NO)c1cn(CC(=O)N2CCC3(CC2)C(=O)NCN3c2ccccc2)nn1,inactive
4,C[C@@H]1CN([C@H](C)CO)C(=O)c2cc(NS(=O)(=O)c3ccccc3)ccc2O[C@@H]1CN(C)S(=O)(=O)c1ccc(F)cc1,inactive
5,COc1cccc(-n2cc(C(=O)NO)nn2)c1,inactive
6,C[C@H](CO)N1C[C@H](C)[C@H](CN(C)C(=O)Nc2ccc(C(F)(F)F)cc2)Oc2ccc(NC(=O)C3CCCCC3)cc2C1=O,inactive
7,C[C@H](CO)N1C[C@H](C)[C@H](CN(C)S(C)(=O)=O)Oc2ccc(NS(=O)(=O)c3cccs3)cc2CC1=O,inactive
8,C[C@H]1CN([C@@H](C)CO)C(=O)Cc2cc(NC(=O)CCN3CCOCC3)ccc2O[C@H]1CN(C)Cc1ccc2c(c1)OCO2,inactive
9,C[C@H]1CN([C@@H](C)CO)C(=O)c2cccc(NC(=O)Nc3cccc4ccccc34)c2O[C@H]1CN(C)C(=O)NC1CCCCC1,inactive
10,C[C@H]1CCCCO[C@H](CN(C)C(=O)Nc2ccc(F)cc2)[C@@H](C)CN([C@@H](C)CO)C(=O)c2cc(NC(=O)c3ccncc3)ccc2O1,inactive
11,C[C@H]1CCCCO[C@@H](CN(C)CC2CCCCC2)[C@@H](C)CN([C@@H](C)CO)C(=O)c2cc(NC(=O)Nc3ccc(C(F)(F)F)cc3)ccc2O1,active
12,C[C@@H]1CN([C@H](C)CO)C(=O)Cc2cc(NC(=O)Cc3cn(C)c4ccccc34)ccc2O[C@@H]1CN(C)Cc1ccc(C(=O)Nc2ccccc2N)cc1,inactive
13,C[C@@H]1CN([C@@H](C)CO)C(=O)Cc2cc(NS(=O)(=O)c3ccc(F)cc3)ccc2O[C@H]1CN(C)Cc1ccc(Oc2ccccc2)cc1,inactive
14,C[C@@H]1CCCCO[C@H](CN(C)Cc2ccccc2)[C@@H](C)CN([C@@H](C)CO)C(=O)c2cc(NC(=O)Nc3cccc4ccccc34)ccc2O1,active
15,CC(C)NC(=O)Nc1ccc2c(c1)CC(=O)N([C@H](C)CO)C[C@@H](C)[C@@H](CN(C)Cc1ccc3c(c1)OCO3)O2,inactive
16,COc1cccc(S(=O)(=O)N(C)C[C@H]2OCc3cnnn3CCCC(=O)N([C@H](C)CO)C[C@@H]2C)c1,inactive
17,CN1CCN(C(=O)C[C@@H]2CC[C@@H]3[C@H](COC[C@H](O)CN3S(=O)(=O)c3cccc(Cl)c3)O2)CC1,inactive
18,CNC[C@@H]1Oc2ccc(NC(=O)Cn3cnnn3)cc2CC(=O)N([C@@H](C)CO)C[C@@H]1C,inactive
19,C[C@H](CO)N1C[C@H](C)[C@@H](CN(C)S(=O)(=O)c2cn(C)cn2)Oc2ccc(NS(=O)(=O)c3ccc(F)cc3)cc2C1=O,inactive
20,C[C@H]1CN([C@@H](C)CO)C(=O)c2cc(NC(=O)Nc3ccc4c(c3)OCO4)ccc2O[C@@H]1CN(C)Cc1ccc(Oc2ccccc2)cc1,active
21,CNC(=O)C[C@H]1CC[C@@H]2[C@H](COC[C@@H](O)CN2C(=O)c2ccc3c(c2)OCO3)O1,active
22,CC(C)(C)NC(=O)[C@@H]1C[C@@H]2CCCC[C@@H]2CN1C[C@@H](O)[C@H](Cc1ccccc1)NC(=O)[C@H](CC(N)=O)NC(=O)c1ccc2ccccc2n1,inactive
